PubChem BioAssay AID1159580 (chemical genetic matrix, 2015)
“And” between values parts separate entries of the source, which are not always exact repeats. Equal entries are not always repeated. In all, about 5,500 compounds went through this assay and about 2,000 (36%) were called active. About 18% were inconclusive and are not listed. No stated cut-off is given here; in the data, active means normalized growth mostly below about 0.91 (no sharp cut-off); inconclusive means no clear call, values can overlap the other calls; inactive means mostly above about 0.92. Some of the results follow.

Assay: chemical genetic growth profiling, strain panel (AID 1159580);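 further: tested at 20 µM; growth read once vehicle control cultures reached saturation at 30 °C; 1 = growth at the plate median or of vehicle wells; lower values mean less growth of the strain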
Conditions: S. cerevisiae deletion strains, growth OD

Measured: normalized growth

CC[C@@]1(O)C(=O)OCc2c1cc1n(c2=O)Cc2cc3cc(O)ccc3nc2-1
inactive: locus YAL021C, strain ccr4, hits give low values 1.05 | locus YAL026C, strain drs2, hits give low values 1.01 | locus YAL030W, strain snc1, hits give low values 1.02 | locus YBL061C, strain skt5, hits give low values 1.01 | locus YBR009C, strain hhf1, hits give low values 0.972 | locus YBR021W, strain FUR4, hits give low values 1.01 | locus YBR023C, strain chs3, hits give low values 1.02 | locus YBR171W, strain sec66, hits give low values 1.02 | locus YBR229C, strain ROT2, hits give low values 1.01 | locus YBR231C, strain swc5, hits give low values 0.98 | locus YBR279W, strain paf1, hits give low values 1.03 | locus YCL011C, strain gbp2, hits give low values 1.02 | locus YCL016C, strain dcc1, hits give low values 1.01 | locus YCL029C, strain bik1, hits give low values 0.992 | locus YCL069W, strain vba3, hits give low values 1.01 | locus YCR088W, strain abp1, hits give low values 1.01 | locus YDL005C, strain med2, hits give low values 1.02 | locus YDL035C, strain GPR1, hits give low values 1.01 | locus YDL040C, strain nat1, hits give low values 1.02 | locus YDL074C, strain BRE1, hits give low values 1 | locus YDL101C, strain DUN1, hits give low values 1.03 | locus YDL185W, strain tfp1, hits give low values 0.996 | locus YDL192W, strain arf1, hits give low values 0.983 | locus YDR001C, strain nth1, hits give low values 0.992 | locus YDR069C, strain doa4, hits give low values 1.01 | locus YDR101C, strain arx1, hits give low values 0.986 | locus YDR137W, strain rgp1, hits give low values 0.997 | locus YDR159W, strain sac3, hits give low values 0.946 | locus YDR162C, strain NBP2, hits give low values 1.02 | locus YDR195W, strain ref2 1.01 | locus YDR297W, strain sur2, hits give low values 0.987 | locus YDR318W, strain mcm21, hits give low values 0.992 | locus YDR334W, strain swr1, hits give low values 1.04 | locus YDR335W, strain msn5, hits give low values 0.997 | locus YDR388W, hits give low values 0.989 | locus YDR392W, strain spt3, hits give low values 0.976 | locus YDR502C, strain sam2, hits give low values 0.973 | locus YEL003W, strain gim4, hits give low values 0.995 | locus YEL037C, strain rad23, hits give low values 1.01 | locus YEL061C, strain CIN8 (second series), hits give low values 1.01 | locus YEL061C, strain CIN8, hits give low values 1.01 | locus YER015W, strain faa2, hits give low values 0.993 | locus YER016W, strain bim1, hits give low values 1.02 | locus YER110C, hits give low values 0.991 | locus YER111C, strain swi4, hits give low values 1.01 | locus YER155C, strain BEM2 (second series), hits give low values 0.972 | locus YER155C, strain BEM2, hits give low values 1.01 | locus YER167W, strain BCK2, hits give low values 1.01 | locus YFR010W, strain ubp6, hits give low values 0.972 | locus YGL078C, strain dbp3, hits give low values 0.99 | locus YGL086W, strain mad1, hits give low values 0.988 | locus YGL167C, strain pmr1, hits give low values 1.01 | locus YGL173C, strain kem1, hits give low values 0.97 | locus YGL227W, strain vid30, hits give low values 1.01 | locus YGL240W, strain doc1, hits give low values 0.947 | locus YGL248W, strain PDE1, hits give low values 1.03 | locus YGL253W, strain hxk2, hits give low values 1 | locus YGR078C, strain PAC10, hits give low values 1.02 | locus YGR135W, strain pre9, hits give low values 0.991 | locus YGR252W, strain gcn5, hits give low values 0.972 | locus YHR013C, strain ard1, hits give low values 1.03 | locus YHR027C, strain rpn1, hits give low values 1 | locus YHR030C, strain SLT2, hits give low values 1.02 and 0.974 | locus YHR079C, strain IRE1 (second series), hits give low values 0.981 | locus YHR079C, strain IRE1, hits give low values 0.952 | locus YHR094C, strain hxt1, hits give low values 0.98 | locus YHR129C, strain ARP1, hits give low values 1.01 | locus YHR142W, strain chs7, hits give low values 1.02 | locus YHR200W, strain rpn10, hits give low values 1.01 | locus YIL066C, strain RNR3, hits give low values 1.01 | locus YIL073C, strain SPO22, hits give low values 0.985 | locus YIL125W, strain kgd1, hits give low values 0.992 | locus YIR030C, strain dcg1, hits give low values 0.981 | locus YJL092W, strain hpr5, hits give low values 0.992 | locus YJL095W, strain BCK1 (second series), hits give low values 1.02 | locus YJL095W, strain BCK1, hits give low values 1.04 and 0.957 | locus YJL115W, strain asf1, hits give low values 0.984 | locus YJL129C, strain trk1, hits give low values 1 | locus YJL134W, strain LCB3, hits give low values 1.02 | locus YJL154C, strain vps35, hits give low values 1 | locus YJL164C, strain tpk1, hits give low values 1.01 | locus YJL166W, strain qcr8, hits give low values 0.99 | locus YJL168C, strain set2, hits give low values 0.989 | locus YJL187C, strain SWE1 (second series), hits give low values 1.02 | locus YJL187C, strain SWE1, hits give low values 1.02 | locus YJR043C, strain POL32, hits give low values 0.993 | locus YJR066W, strain TOR1, hits give low values 0.986 | locus YKL009W, strain mrt4, hits give low values 1.04
